Screens deposited in PubChem BioAssay by National Center for Advancing Translational Sciences (NCATS).
BAZ2B block: blocks human BAZ2B; Q9UIF8; AlphaScreen BAZ2B-H3K14Ac peptide displacement; Potency, µM (series often up to 114 µM), inactives show top-dose activity change, negative = inhibition, hits mostly inhibitors; 360,000 tested, 4.4% active; further: on the % scale 0 is the no-effect control and ±100 the full control effect; nearly all actives have a fitted effect of over 60% in size
Target sequence (Q9UIF8 whole entry, looked up): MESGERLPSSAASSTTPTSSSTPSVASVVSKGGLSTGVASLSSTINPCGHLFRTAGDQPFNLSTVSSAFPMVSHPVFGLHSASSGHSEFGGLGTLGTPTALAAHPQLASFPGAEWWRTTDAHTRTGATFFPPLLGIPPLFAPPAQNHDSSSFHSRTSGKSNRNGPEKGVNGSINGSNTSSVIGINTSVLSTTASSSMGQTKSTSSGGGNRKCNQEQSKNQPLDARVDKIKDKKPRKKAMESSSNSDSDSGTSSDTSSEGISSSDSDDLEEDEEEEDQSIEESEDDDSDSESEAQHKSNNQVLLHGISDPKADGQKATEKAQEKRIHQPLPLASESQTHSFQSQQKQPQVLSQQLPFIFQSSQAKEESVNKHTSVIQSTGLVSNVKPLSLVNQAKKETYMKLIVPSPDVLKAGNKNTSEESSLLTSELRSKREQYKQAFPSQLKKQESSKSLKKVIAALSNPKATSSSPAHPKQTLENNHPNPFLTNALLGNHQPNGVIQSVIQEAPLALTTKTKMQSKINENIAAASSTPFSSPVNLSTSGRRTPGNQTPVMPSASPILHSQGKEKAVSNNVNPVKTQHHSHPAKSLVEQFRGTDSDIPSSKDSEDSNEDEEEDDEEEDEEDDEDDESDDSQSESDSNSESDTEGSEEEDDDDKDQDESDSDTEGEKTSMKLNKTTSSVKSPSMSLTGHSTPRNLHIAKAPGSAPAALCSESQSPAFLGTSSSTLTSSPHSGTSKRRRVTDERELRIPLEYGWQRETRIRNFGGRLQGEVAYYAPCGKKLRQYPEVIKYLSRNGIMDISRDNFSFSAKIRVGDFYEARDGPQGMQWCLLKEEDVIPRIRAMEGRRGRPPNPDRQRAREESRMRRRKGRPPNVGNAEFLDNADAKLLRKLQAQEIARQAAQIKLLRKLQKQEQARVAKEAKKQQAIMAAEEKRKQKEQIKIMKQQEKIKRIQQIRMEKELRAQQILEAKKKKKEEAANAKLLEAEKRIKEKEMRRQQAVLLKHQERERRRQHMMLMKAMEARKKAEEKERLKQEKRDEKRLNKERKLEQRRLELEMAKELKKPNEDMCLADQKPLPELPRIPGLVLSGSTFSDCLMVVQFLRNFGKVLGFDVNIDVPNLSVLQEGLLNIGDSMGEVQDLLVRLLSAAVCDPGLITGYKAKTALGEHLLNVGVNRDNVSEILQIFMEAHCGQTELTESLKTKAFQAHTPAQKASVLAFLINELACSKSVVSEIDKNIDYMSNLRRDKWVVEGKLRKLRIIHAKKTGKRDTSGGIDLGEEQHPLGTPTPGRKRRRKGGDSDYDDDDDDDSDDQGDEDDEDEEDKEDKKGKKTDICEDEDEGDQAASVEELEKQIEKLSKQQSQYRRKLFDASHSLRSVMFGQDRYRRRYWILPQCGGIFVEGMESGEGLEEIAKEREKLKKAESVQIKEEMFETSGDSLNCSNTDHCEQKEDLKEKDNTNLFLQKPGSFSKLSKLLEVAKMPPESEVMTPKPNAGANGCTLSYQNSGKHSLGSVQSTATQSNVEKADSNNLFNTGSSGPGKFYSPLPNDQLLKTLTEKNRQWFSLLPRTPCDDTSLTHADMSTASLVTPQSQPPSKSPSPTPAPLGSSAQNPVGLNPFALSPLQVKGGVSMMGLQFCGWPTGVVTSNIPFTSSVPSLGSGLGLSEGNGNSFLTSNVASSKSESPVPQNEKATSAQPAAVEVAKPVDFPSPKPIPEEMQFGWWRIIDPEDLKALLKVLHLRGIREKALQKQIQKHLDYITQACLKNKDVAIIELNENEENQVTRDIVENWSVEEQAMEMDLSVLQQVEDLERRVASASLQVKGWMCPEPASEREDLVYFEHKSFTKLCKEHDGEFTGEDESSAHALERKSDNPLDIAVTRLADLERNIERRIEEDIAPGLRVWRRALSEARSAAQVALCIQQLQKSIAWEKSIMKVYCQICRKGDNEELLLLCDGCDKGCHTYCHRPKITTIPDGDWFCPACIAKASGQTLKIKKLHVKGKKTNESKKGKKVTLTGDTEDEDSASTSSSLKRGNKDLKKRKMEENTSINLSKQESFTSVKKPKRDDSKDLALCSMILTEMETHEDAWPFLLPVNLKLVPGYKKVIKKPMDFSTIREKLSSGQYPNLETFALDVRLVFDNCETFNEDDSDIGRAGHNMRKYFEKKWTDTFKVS
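Inhibition is scored as reduced AlphaScreen emission. The BAZ2B/b-H3(5-23)K14Ac complex (50 nM each) in PBS pH 7.4, 0.01% Tween-20 meets compound (up to 110 uM) for 30 min at RT before bead addition.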
G9a inh: G9a (human) methyltransferase inhibition; AID 504332; Potency, µM (highest dose often 102 µM), inactives show at the highest dose activity, negative = inhibition, actives largely listed as inhibitors; 350,000 tested, 8.8% active; G9a H3K9 monomethylation, AlphaScreen, 2 h; Q96KQ7; further: on the % scale 0 is the no-effect control and ±100 the full control effect; nearly all actives have a fitted effect of over 75% in size
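Compounds were preincubated with 20 nM G9a for 15 min, after which biotinylated H3K9 peptide (500 nM) and SAM (20 uM) started a 2 h room-temperature reaction. Monomethylated product was quantified by antibody-based AlphaScreen chemiluminescence.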
HP1b chromo inh: inhibitors of HP1-beta chromodomain binding to methylated histone tails | AlphaScreen HP1-beta / biotin-H3K9me3 peptide binding | Potency, µM (doses to about 114 µM), for inactives: at the highest dose activity change, negative = inhibition, most hits filed as inhibitors | 390,000 tested, 0.56% active; further: nearly all actives have a fitted effect of over 70% in size
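AlphaScreen: HP1-beta (50 nM) preformed 30 min with biotin-H3(1-18)K9me3 peptide (50 nM) in PBS pH 7.4, 0.01% Tween-20. Compound added for 30 min at RT, then streptavidin donor/nickel chelate acceptor beads (10 ug/mL) for 30 min.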
Sfp inh: blocks B. subtilis Sfp PPTase activity; 310,000 tested, 3.5% active; Potency, µM, without a hit: largest response in the series, negative = inhibition, usual class: inhibitors; AID 1490; Q9F4F7; Biochemical Sfp PPTase activity, qHTS;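 further: the enzyme is Sfp with the accession as filed and its product quenches rhodamine fluorescence; 0% = enzyme reaction without inhibitor and -100% = no enzyme wells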
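Fluorescence-quenching assay with 15 nM Sfp, 5 uM rhodamine-CoA and 12.5 uM BHQ-2-labelled ybbR peptide in pH 7.6 Hepes/MgCl2 buffer. Enzyme was pre-incubated with compound for 15 min at room temperature. Rate was taken from the 30-min fluorescence change (525/598 nm).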
L3MBTL1 block: L3MBTL1 (human) inhibition. Q9Y468. AlphaScreen L3MBTL1–H3K9me1 peptide binding. Potency, µM (doses to about 57.1 µM), without a hit: at the highest dose activity, negative = inhibition, actives largely listed as inhibitors. 230,000 tested, 0.66% active; further: on the % scale 0 is the no-effect control and ±100 the full control effect; nearly all actives have a fitted effect of over 60% in size
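AlphaScreen assay: L3MBTL1 (50 nM final) was preincubated 30 min at room temperature with biotinylated H3(1-15)K9me1 peptide (75 nM final), then 30 min with library compounds; streptavidin donor and nickel chelate acceptor beads (10 ug/mL final) added, 30 min dark.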
JMJD2A Tudor: inhibitors of human JMJD2A Tudor domain; O75164; AlphaScreen JMJD2A-Tudor / H3K4me3 peptide binding; Potency, µM (series often up to 114 µM), without a hit: at the highest dose activity change, negative = inhibition, most hits filed as inhibitors; 390,000 tested, 4.4% active; AID 504339; further: on the % scale 0 is the no-effect control and ±100 the full control effect; nearly all actives have a fitted effect of over 50% in size
* = called active by the depositor; ? = inconclusive; . = not tested or not shown; ! = a repeat was not active; [ ] = another dose, or the depositor's remark. An excerpt weighted towards active compounds, which were near 12% of everything screened. The call rests on the fitted dose curve; in most records, active means well fitted curve in the direction sought with a large enough effect; inconclusive means small, poorly fitted or top-dose-only effect, or another doubt; inactive means no such curve, though single readings can be large; an effect the other way counts as inactive or inconclusive. Potency means the concentration at half of the fitted maximal effect.

SMILES | BAZ2B block | G9a inh | HP1b chromo inh | Sfp inh | L3MBTL1 block | JMJD2A Tudor
O=C(O)CCNc1ccc2c(c1)OCCO2 | -9% | ? | 1% | 50µM* | 12% | 45µM*
C=CCOc1ccc(CN(C)CC(O)COc2ccc(CCC(C)=O)cc2)cc1 (stereo unspecified) | -26% | 10µM* | ? | -26% | . | 1µM*
O=C1CCCN1CCC(=O)N1CCCC(N2CCN(c3ccccc3F)CC2)C1 (stereo unspecified) | 3% | . | 37% | 0% | . | -8%
COc1ccccc1OCC(=O)N/N=C/c1cccc2cccnc12 | 35µM* | . | 29% | 5% | . | 56µM*
Cc1cccc(N2CCN(C(=O)COc3cccc4c3OC(C)(C)C4)CC2)c1C | 13% | 45µM* | 54% | ? | 15% | -13%
Cc1onc(-c2ccccc2Cl)c1C(=O)NCc1nc(-c2ccccc2)no1 | 5% | ? | 38% | 89µM* | . | -6%
CCOc1ccc(C(=O)NCC(=O)NNC(=O)c2ccco2)cc1OCC | . | . | 25% | . | 3% | -3%
O=[N+]([O-])c1cccc(CN2CCN(c3ncccn3)CC2)c1 | ? | 11µM* | ? | -12% | -7% | 2.2µM*
CCOc1ccc(N2C(=O)CC(NCCc3ccncc3)C2=O)cc1 (stereo unspecified) | 13% | 3%[59 µM] | 27% | -8% | 4% | ?
CCS(=O)(=O)C1=NN2C(=N)/C(=C\c3ccc(OS(=O)(=O)c4ccccc4)cc3)C(=O)N=C2S1 | 50µM* | 40µM* | 5% | ? | . | ?
O=C(Cc1cccc(F)c1)N1CCOCC1 | . | . | 0% | . | . | -14%
COc1cc(-c2nc(CN3CCN(c4ncccn4)CC3)c(C)o2)ccc1F | -31% | ? | 21% | 19% | -4% | -14%[57.1 µM]
C/C(=N/Nc1nc(-c2ccc(Cl)cc2)cs1)c1cccs1 | -39% | ? | ? | 40µM* | . | -36%
CSCCC(NS(=O)(=O)c1ccc(Cl)cc1)C(=O)O (stereo unspecified) | -2% | -38% | 32% | 11% | 30% | -19%
COc1ccc(S(=O)(=O)N2CCN(c3nc(-c4cccs4)nc4ccccc34)CC2)cc1OC | . | . | 24% | . | . | -17%
OCCC1CN(Cc2ccccc2O)CCN1CCCc1ccccc1 (stereo unspecified) | 1% | ? | 24% | 19% | -2% | -12%
CC(=O)Nc1ccc(/C=N/NS(=O)(=O)c2cc(C)ccc2C)cc1 | -37% | 50µM* | 36% | -11% | -12% | -4%
O=[N+]([O-])c1cccn2cc(-c3ccc(Br)cc3)nc12 | ? | ? | -11% | -4% | -30% | ?
Fc1cccc2sc(Nc3nc4ccccc4s3)nc12 | 10% | ? | 41% | 6% | 2% | 6%
Cc1ccc(OCC(=O)Nc2cc(C(C)(C)C)on2)cc1C | -11% | . | 72% | 45µM* | . | 18%
COc1ccccc1N(C)S(=O)(=O)c1ccc(Cl)c(C(=O)Nc2ccccc2N2CCOCC2)c1 | . | . | 25% | . | . | -27%
COc1ccc(C2=NN(C(=O)CSc3nc4ncc(Cl)cc4[nH]3)C(c3ccco3)C2)cc1 (stereo unspecified) | -35% | 56µM* | 12% | -8% | -20% | -26%
CCCCC(CC)CN=C(N)NC(N)=NCCCCCCN=C(N)NC(N)=NCC(CC)CCCC (stereo unspecified) | 3% | -26%[59 µM] | 33% | 14µM* | 8% | 79µM*
O=C(Nc1cc([N+](=O)[O-])ccc1N1CCCC1)c1ccco1 | -11% | 50µM* | 5% | 9% | 0% | -16%
CO[C@H]1COC(=O)C/C=C\[C@H](C)[C@@H](NS(=O)(=O)c2ccc(C)cc2)COC(=O)CCC[C@@H]1C | . | . | . | 5% | . | .
SMILES | BAZ2B block | G9a inh | HP1b chromo inh | Sfp inh | L3MBTL1 block | JMJD2A Tudor
NC1=CC(=O)c2cccc3cccc1c23 | ? | ? | . | 3.5µM* | -18% | .
Cc1ccc2c(c1)=C(c1sc(N(C)c3ccc(O)cc3)nc1O)C(=O)N=2 | -19% | 45µM* | 9% | 2% | . | -3%
Cc1nc(N)c(C#N)c(-c2ccc3c(c2)OCO3)c1C | -22% | 17%[59 µM] | 37% | 5% | 4% | 2%
CCc1c(CN2CCN(c3ccc(F)cc3)CC2)csc1C | -27% | ? | 25% | . | . | -34%
COc1cccc(CNC(=O)Cc2ccc(NC(=O)N3CCCCc4ccccc43)cc2)c1OC | -13% | -1%[59 µM] | 3% | . | . | -25%
CCOc1cc(/C=N/NC(=O)Cn2nc([N+](=O)[O-])cc2C)ccc1OCc1ccc(F)cc1 | -5% | -2%[0.0925 µM] | 43% | 45µM* | 0% | -15%
Cc1c(Cl)cnn1CC(=O)NC1C(=O)N2C(C(=O)O)=C(CSc3nnnn3C)CSC12 (stereo unspecified) | 56µM* | ? | 37% | 50µM* | . | -16%
CCOc1ccc(N(CC)C(=O)COc2cc(=O)n(CC)c3ccccc23)cc1 | -13% | -25%[59 µM] | -16% | -2% | . | -33%[57.1 µM]
O=C(CSc1nc2ccccc2[nH]1)N/N=C/c1ccncc1 | -2% | 3% | -14% | 11% | 3% | -16%
O=C(O)CCC(=O)Nc1ccccc1Oc1ccccc1 | -21% | -11% | 1% | 9% | 0%[11.4 µM] | 20µM*
O=C(CN1CCN(c2ccc(F)cc2)CC1)c1ccc(O)cc1O | ? | 79µM* | 4%[57 µM] | -2% | . | -24%
O=C(Nc1ccc(Nc2ccccc2)cc1)Nc1ccccc1Cl | 20µM* | 7.9µM* | ? | 11% | -22% | ?
COc1cc(C2C3C(=O)N(Cc4ccccc4)C(=O)C3ON2c2ccccc2)cc(OC)c1O (stereo unspecified) | ? | 50µM* | -10% | -9% | -9% | -32%
COC(=O)C(NC(=O)CC(C)C)(Nc1nc2c(s1)CCCC2)C(F)(F)F (stereo unspecified) | -1% | -6%[59 µM] | 12% | . | . | -22%
COc1ccc(CCN2CCCC(CN(C)Cc3cc(Cl)c(O)c(OC)c3)C2)cc1 (stereo unspecified) | -30% | 71µM* | 47% | -3% | -1% | -18%
Cc1ccccc1NC(=S)N/N=C/c1ccc(O)cc1O | 8.9µM* | 3%[12.7 µM] | ? | -5% | 32µM* | 56µM*
COc1ccc(N2CCN(C(=O)CC(C)S(=O)(=O)c3ccc4c(c3)NC(=O)CO4)CC2)cc1 (stereo unspecified) | -11% | . | -9% | -2% | . | -35%
CC1(c2ccc(Cl)cc2)NC(=O)N(CC(=O)Nc2ccc(N3CCCCC3)cc2)C1=O (stereo unspecified) | ? | 50µM* | -24% | . | -17% | ?
CCN(CC)C(C)CN1c2ccccc2Sc2ccccc21 (stereo unspecified) | . | 5µM*! | . | -17% | . | .
